Source: ChEMBL document CHEMBL1961873, “Compounds: GSK PKIS; Assays: Nanosyn kinase panel” (2012)

These molecules were tested against T1, Serine/threonine-protein kinase BRSK1 (Homo sapiens) (UniProt Q8TDC3). Settings: at 1 µM.
T1 sequence (whole entry): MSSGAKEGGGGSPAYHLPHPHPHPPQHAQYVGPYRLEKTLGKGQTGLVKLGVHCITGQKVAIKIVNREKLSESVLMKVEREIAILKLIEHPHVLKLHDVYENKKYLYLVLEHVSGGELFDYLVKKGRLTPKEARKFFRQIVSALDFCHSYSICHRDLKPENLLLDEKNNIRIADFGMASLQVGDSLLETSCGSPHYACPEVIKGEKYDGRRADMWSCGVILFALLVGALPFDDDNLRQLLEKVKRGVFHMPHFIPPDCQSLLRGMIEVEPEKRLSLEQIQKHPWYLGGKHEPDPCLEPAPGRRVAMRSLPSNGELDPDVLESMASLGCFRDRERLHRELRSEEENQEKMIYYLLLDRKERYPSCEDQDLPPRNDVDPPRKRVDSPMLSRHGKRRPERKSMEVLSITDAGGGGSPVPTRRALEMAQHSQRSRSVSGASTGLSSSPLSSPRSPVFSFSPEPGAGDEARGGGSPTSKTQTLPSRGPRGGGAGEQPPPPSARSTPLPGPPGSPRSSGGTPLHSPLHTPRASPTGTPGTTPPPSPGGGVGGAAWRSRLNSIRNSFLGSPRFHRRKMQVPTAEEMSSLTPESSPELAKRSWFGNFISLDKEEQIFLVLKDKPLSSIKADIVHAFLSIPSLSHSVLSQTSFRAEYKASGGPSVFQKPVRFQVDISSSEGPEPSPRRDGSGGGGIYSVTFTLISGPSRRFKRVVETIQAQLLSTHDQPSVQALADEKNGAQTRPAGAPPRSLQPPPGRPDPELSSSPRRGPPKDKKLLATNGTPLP
`Nc1nonc1-c1nc2cnccc2n1C1CCCCC1` showed an inhibition of 4.25%. `COc1cc2c(cc1Nc1nc(Nc3ccsc3C(N)=O)c3cc[nH]c3n1)N(C(=O)CN(C)C)CCC2` showed an inhibition of 1.57%. For `CCn1c(-c2nonc2N)nc2c(C#CC(C)(C)O)nc(O[C@@H](CN)c3ccccc3)cc21`, the inhibition was 38.4%. `NS(=O)(=O)c1ccc(-c2ccc3c(NC(=O)C4CC4)n[nH]c3c2)cc1` gave an inhibition of 6.53%. In the case of `CCn1c(-c2nonc2N)nc2c(C#CC(C)(C)O)ncc(OC[C@@H]3CCCN3)c21`, the inhibition is reported as 1.83%. In the case of `Cc1cc(-c2ccco2)cc(C)c1/C=C/c1cncc(-c2nn[nH]n2)c1`, the inhibition is reported as 1.13%. Molecule `CCn1c(-c2nonc2N)nc2c(C#CCN)ncc(OCCCN)c21` has an inhibition of 10.3%. `Fc1ccc(-c2ncn(C3CCNCC3)c2-c2ccnc(Oc3ccccc3)n2)cc1` was tested, and the inhibition was -0.55%. With `NC(=O)c1sc(-n2cnc3cc(C(F)(F)F)ccc32)cc1OCc1ccccc1Br` the inhibition was 3.25%. For `NS(=O)(=O)c1ccc(N/C=C2\C(=O)Nc3ccc4ncsc4c32)cc1`, the inhibition was 53.1%. Molecule `COc1cc(C=NNc2ncnc3c2cnn3Cc2ccccc2)ccc1O` has an inhibition of 1.48%. For `CCn1c(-c2nonc2N)nc2c(C#CC(C)(C)O)ncc(OCC3CCNCC3)c21`, the inhibition was 6.72%. Molecule `COc1cccc(COc2cc(-n3cnc4ccccc43)sc2C(N)=O)c1` has an inhibition of 5.63%. Molecule `COc1cccc(-n2ncc3c(N/N=C/c4ccncc4)ncnc32)c1` has an inhibition of 52.5%.

These molecules were tested against T2, Serine/threonine-protein kinase BRSK2 (Homo sapiens) (UniProt Q8IWQ3). Settings: at 0.1 µM.
T2 sequence (whole entry): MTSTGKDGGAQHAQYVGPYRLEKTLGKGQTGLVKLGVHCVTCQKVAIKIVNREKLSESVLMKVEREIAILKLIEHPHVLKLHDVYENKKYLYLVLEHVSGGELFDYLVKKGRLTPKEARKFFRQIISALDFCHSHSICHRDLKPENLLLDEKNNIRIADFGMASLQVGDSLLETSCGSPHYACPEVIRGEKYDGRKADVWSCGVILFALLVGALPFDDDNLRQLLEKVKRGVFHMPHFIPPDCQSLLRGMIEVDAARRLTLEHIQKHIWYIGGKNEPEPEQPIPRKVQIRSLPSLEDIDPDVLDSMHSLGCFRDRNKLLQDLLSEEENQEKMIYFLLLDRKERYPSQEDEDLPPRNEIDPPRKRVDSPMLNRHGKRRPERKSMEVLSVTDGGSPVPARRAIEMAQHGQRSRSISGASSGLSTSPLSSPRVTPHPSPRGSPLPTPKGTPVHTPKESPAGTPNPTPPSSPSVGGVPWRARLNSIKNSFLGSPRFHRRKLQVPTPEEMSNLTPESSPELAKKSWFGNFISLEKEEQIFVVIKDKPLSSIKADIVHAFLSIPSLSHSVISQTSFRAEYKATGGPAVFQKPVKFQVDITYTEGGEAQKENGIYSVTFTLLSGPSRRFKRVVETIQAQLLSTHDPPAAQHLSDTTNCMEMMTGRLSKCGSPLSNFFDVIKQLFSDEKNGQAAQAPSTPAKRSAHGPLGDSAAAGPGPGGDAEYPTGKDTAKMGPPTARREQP
Molecule `Nc1nonc1-c1nc2cnccc2n1C1CCCCC1` has an inhibition of 0.61%. With `COc1cc2c(cc1Nc1nc(Nc3ccsc3C(N)=O)c3cc[nH]c3n1)N(C(=O)CN(C)C)CCC2` the inhibition was 0.73%. `CCn1c(-c2nonc2N)nc2c(C#CC(C)(C)O)nc(O[C@@H](CN)c3ccccc3)cc21` gave an inhibition of 13.7%. In the case of `NS(=O)(=O)c1ccc(-c2ccc3c(NC(=O)C4CC4)n[nH]c3c2)cc1`, the inhibition is reported as 4.08%. `CCn1c(-c2nonc2N)nc2c(C#CC(C)(C)O)ncc(OC[C@@H]3CCCN3)c21` was tested, and the inhibition was 0.98%. Molecule `Cc1cc(-c2ccco2)cc(C)c1/C=C/c1cncc(-c2nn[nH]n2)c1` has an inhibition of 0.76%. `CCn1c(-c2nonc2N)nc2c(C#CCN)ncc(OCCCN)c21` gave an inhibition of 7.19%. `Fc1ccc(-c2ncn(C3CCNCC3)c2-c2ccnc(Oc3ccccc3)n2)cc1` gave an inhibition of 0.01%. Molecule `NC(=O)c1sc(-n2cnc3cc(C(F)(F)F)ccc32)cc1OCc1ccccc1Br` has an inhibition of 2.43%. With `NS(=O)(=O)c1ccc(N/C=C2\C(=O)Nc3ccc4ncsc4c32)cc1` the inhibition was 33%. Molecule `COc1cc(C=NNc2ncnc3c2cnn3Cc2ccccc2)ccc1O` has an inhibition of 0.53%. Molecule `CCn1c(-c2nonc2N)nc2c(C#CC(C)(C)O)ncc(OCC3CCNCC3)c21` has an inhibition of 2.53%. `COc1cccc(COc2cc(-n3cnc4ccccc43)sc2C(N)=O)c1` gave an inhibition of 0.26%. Work on `COc1cccc(-n2ncc3c(N/N=C/c4ccncc4)ncnc32)c1` yielded an inhibition of 18.6%.

What follows are molecules tested against T2, Serine/threonine-protein kinase BRSK2 (Homo sapiens). Settings: at 1 µM.
`Nc1nonc1-c1nc2cnccc2n1C1CCCCC1` was tested, and the inhibition was 6.14%. In the case of `COc1cc2c(cc1Nc1nc(Nc3ccsc3C(N)=O)c3cc[nH]c3n1)N(C(=O)CN(C)C)CCC2`, the inhibition is reported as -0.28%. `CCn1c(-c2nonc2N)nc2c(C#CC(C)(C)O)nc(O[C@@H](CN)c3ccccc3)cc21` gave an inhibition of 58.8%. `NS(=O)(=O)c1ccc(-c2ccc3c(NC(=O)C4CC4)n[nH]c3c2)cc1` showed an inhibition of 7.2%. `CCn1c(-c2nonc2N)nc2c(C#CC(C)(C)O)ncc(OC[C@@H]3CCCN3)c21` was tested, and the inhibition was 1.11%. Molecule `Cc1cc(-c2ccco2)cc(C)c1/C=C/c1cncc(-c2nn[nH]n2)c1` has an inhibition of 0.62%. Work on `CCn1c(-c2nonc2N)nc2c(C#CCN)ncc(OCCCN)c21` yielded an inhibition of 12.2%. `Fc1ccc(-c2ncn(C3CCNCC3)c2-c2ccnc(Oc3ccccc3)n2)cc1` was tested, and the inhibition was 2.57%. Work on `NC(=O)c1sc(-n2cnc3cc(C(F)(F)F)ccc32)cc1OCc1ccccc1Br` yielded an inhibition of 8.5%. `NS(=O)(=O)c1ccc(N/C=C2\C(=O)Nc3ccc4ncsc4c32)cc1` was tested, and the inhibition was 62.4%. With `COc1cc(C=NNc2ncnc3c2cnn3Cc2ccccc2)ccc1O` the inhibition was 2.95%. `CCn1c(-c2nonc2N)nc2c(C#CC(C)(C)O)ncc(OCC3CCNCC3)c21` gave an inhibition of 10.8%. In the case of `COc1cccc(COc2cc(-n3cnc4ccccc43)sc2C(N)=O)c1`, the inhibition is reported as 4.17%. `COc1cccc(-n2ncc3c(N/N=C/c4ccncc4)ncnc32)c1` showed an inhibition of 60.1%.

These molecules were tested against Calcium/calmodulin-dependent protein kinase type 1D (Homo sapiens) (UniProt Q8IU85). Settings: at 0.1 µM.
Calcium/calmodulin-dependent protein kinase type 1D (Homo sapiens), sequence (Q8IU85 whole entry, looked up): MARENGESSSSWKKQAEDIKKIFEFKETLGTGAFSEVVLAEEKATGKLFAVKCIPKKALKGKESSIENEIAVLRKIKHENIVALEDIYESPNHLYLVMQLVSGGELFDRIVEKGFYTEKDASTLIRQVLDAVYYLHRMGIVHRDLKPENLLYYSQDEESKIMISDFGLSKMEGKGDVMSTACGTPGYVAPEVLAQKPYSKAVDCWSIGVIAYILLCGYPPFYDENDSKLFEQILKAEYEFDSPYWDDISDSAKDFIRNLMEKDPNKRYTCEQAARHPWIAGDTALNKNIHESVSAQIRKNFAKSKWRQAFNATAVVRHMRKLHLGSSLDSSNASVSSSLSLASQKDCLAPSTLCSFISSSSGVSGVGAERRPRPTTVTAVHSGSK
With `Nc1nonc1-c1nc2cnccc2n1C1CCCCC1` the inhibition was 0.69%. Molecule `CCn1c(-c2nonc2N)nc2c(C#CC(C)(C)O)nc(O[C@@H](CN)c3ccccc3)cc21` has an inhibition of 13.2%. With `NS(=O)(=O)c1ccc(-c2ccc3c(NC(=O)C4CC4)n[nH]c3c2)cc1` the inhibition was -1.85%. `CCn1c(-c2nonc2N)nc2c(C#CC(C)(C)O)ncc(OC[C@@H]3CCCN3)c21` gave an inhibition of 0.27%. `Cc1cc(-c2ccco2)cc(C)c1/C=C/c1cncc(-c2nn[nH]n2)c1` showed an inhibition of 0.45%. With `CCn1c(-c2nonc2N)nc2c(C#CCN)ncc(OCCCN)c21` the inhibition was -0.21%. `Fc1ccc(-c2ncn(C3CCNCC3)c2-c2ccnc(Oc3ccccc3)n2)cc1` showed an inhibition of -1.05%. In the case of `NC(=O)c1sc(-n2cnc3cc(C(F)(F)F)ccc32)cc1OCc1ccccc1Br`, the inhibition is reported as 0.11%. `NS(=O)(=O)c1ccc(N/C=C2\C(=O)Nc3ccc4ncsc4c32)cc1` was tested, and the inhibition was 0.05%. With `COc1cc(C=NNc2ncnc3c2cnn3Cc2ccccc2)ccc1O` the inhibition was 0.1%. For `CCn1c(-c2nonc2N)nc2c(C#CC(C)(C)O)ncc(OCC3CCNCC3)c21`, the inhibition was -0.03%. `COc1cccc(COc2cc(-n3cnc4ccccc43)sc2C(N)=O)c1` was tested, and the inhibition was 0.91%. For `COc1cccc(-n2ncc3c(N/N=C/c4ccncc4)ncnc32)c1`, the inhibition was 0.07%.
